# Screens: PubChem BioAssay, National Center for Advancing Translational Sciences (NCATS)
# Hits are enriched below; roughly 2.4% of the tested compounds scored in any of these assays.
# D2 PAM-1 – positive allosteric modulators of human D2 dopamine receptor | P14416 | DiscoveRx D2 beta-arrestin cells, luminescence, 90 min; 100% = 57 uM dopamine signal | potentiation, % (no concentration beside the values) | hit rate 0.23% among 360,000; in the data active = potentiation above about 50%; inconclusive = mostly about 30% to 49%
# Target sequence (P14416 whole entry, looked up): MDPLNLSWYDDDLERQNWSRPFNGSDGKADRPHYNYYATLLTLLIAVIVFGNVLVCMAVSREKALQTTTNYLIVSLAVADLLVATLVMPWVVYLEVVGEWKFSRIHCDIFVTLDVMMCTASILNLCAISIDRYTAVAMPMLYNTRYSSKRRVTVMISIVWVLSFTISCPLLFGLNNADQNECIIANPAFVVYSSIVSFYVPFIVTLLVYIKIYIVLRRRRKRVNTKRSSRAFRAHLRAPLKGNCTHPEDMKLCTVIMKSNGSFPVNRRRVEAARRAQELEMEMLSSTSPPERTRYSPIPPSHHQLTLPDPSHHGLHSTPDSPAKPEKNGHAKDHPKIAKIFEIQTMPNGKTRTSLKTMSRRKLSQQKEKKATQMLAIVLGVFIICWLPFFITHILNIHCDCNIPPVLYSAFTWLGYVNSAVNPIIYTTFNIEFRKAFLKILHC
#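 PathHunter beta-arrestin assay in DiscoveRx D2 cells. Compounds were added with an EC20 of dopamine (50 nM final) for 90 min at 37 deg C. Luminescence was read 1 h after detection reagent, with 57 uM dopamine as the EC100 control.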
# D2 PAM-2 – D2 dopamine receptor (human) potentiation. HEK293 T-REx D2, calcium flux, EC20 dopamine potentiation. potentiation, % at 10 µM. hit rate 0.34% among 340,000. AID 485347;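 active = potentiation over 3 SD above the plate norm, cut at about 30% in these data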
#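 Calcium flux readout, no-wash dye, 1 read/s. Inducible HEK293 Trex D2 line, overnight 30 C. Compound alone 180 s (agonist flags), then EC20 dopamine, another 180 s to score potentiation.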
# D2 ag-1 – activates the human D2 dopamine receptor. HEK293 T-REx D2 cells, calcium flux agonist mode. AID 485358. activation, % at 2 µM. hit rate 0.53% among 340,000;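 active = activation over 3 SD above normal in the single-dose calcium agonist read, cut at about 30% in these data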
#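 In this primary screen, compounds producing a positive calcium signal within 180 s of addition to tetracycline-induced, force-coupled HEK293 Trex D2 cells are flagged; cells are dye-loaded with a no-wash calcium kit beforehand.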
# D2 ag-2 – agonists of human D2 dopamine receptor (beta-arrestin). AID 624465. activation, % (no concentration beside the values). P14416. hit rate 0.084% among 360,000. DiscoveRx PathHunter D2 beta-arrestin, luminescence, 90 min; 100% = 57 uM dopamine signal; in the data active = activation above about 40%; inconclusive = between about 15% and that limit
#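 DiscoveRx PathHunter D2 beta-arrestin cells (2,100/well) attached overnight, then compound-stimulated 90 min at 37 C in HBSS/10 mM HEPES/0.1% Tween-20 buffer; beta-galactosidase complementation read by luminescence after 1 h at ambient temperature. Dopamine 57 uM final (EC100) as control.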
# D2 antag – antagonizes the human D2 dopamine receptor | inhibition, % at 10 µM | AID 485344 | hit rate 2% among 340,000 | HEK293 TREx D2 cells, calcium flux, dopamine EC80 | P14416; in the data active = inhibition above about 30%; inactive = below that, where a call was filed
#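 Measurement of antagonist activity uses fluorescent calcium dye in inducible HEK293 T-REx D2 cells: 10 s baseline, compound addition with 180 s read, EC80 dopamine addition with a further 180 s read.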
# Hits are given with their value; . = inactive; ? = inconclusive; / = no result shown.
SMILES,D2 PAM-1,D2 PAM-2,D2 ag-1,D2 ag-2,D2 antag
Cc1oc(-c2ccccc2F)nc1CN1CCC(C(=O)NCCC2=CCCCC2)CC1,.,.,.,.,32
Clc1ccc(CN2CCC(c3ccccc3)CC2)cc1,.,.,.,.,85
CCC(Cn1nnc2ccccc2c1=O)NC(=O)Nc1cc(OC)cc(OC)c1 (centres undefined),/,.,.,/,/
COc1cc(OC)c2cc(C(=O)N/N=C/c3cccc(OC)c3O)[nH]c2c1,.,.,.,.,.
COc1ccc(C(=O)O)c(OC)n1,.,.,.,.,30
C/C=C\C(=O)Nc1cccc(C2=NOC3(C2)C[C@@H](C(N)=O)N(C(=O)C2(C)CC2)C3)c1 (some centres undefined),.,.,.,.,34
O=C(COc1ccc(Br)cc1)Nc1ccc(C(=O)OC2CCCCC2)cc1,/,.,.,/,/
COc1ccc(NC(=O)CNC(=O)Cc2ccccc2)cc1,.,32.0,.,.,.
O=C(O)c1ccc2nc3c(nc2c1)-c1ccccc1C3=O,.,.,.,.,34
COc1c2ccc(C(=O)NCc3cc(C(F)(F)F)cc(C(F)(F)F)c3)cc2nn1C,.,.,.,.,40.8
COc1cc(NC(=O)Cn2c(=O)n(Cc3ccccc3Cl)c(=O)c3cc(OC)c(OC)cc32)cc(OC)c1,/,.,.,/,/
COc1ccc(C(=O)N2CCN(Cc3cc(OC)ccc3OC)CC2)cc1,.,.,.,.,.
CC(=O)N1c2ccc(S(=O)(=O)N3CCC(C(=O)Nc4cccc(Cl)c4)CC3)cc2CC1C (centres undefined),.,.,.,.,41.2
O=[N+]([O-])c1ccc(C2Nc3cccc4cccc(c34)N2)cc1,80.1,.,.,?,.
COc1ccc(CCNC(=O)Cn2nnc(C(=O)Nc3ccc(Br)cc3)c2N)cc1OC,.,56,.,.,.
Fc1ccccc1N1CCN(C2CCCN(Cc3cccc(C(F)(F)F)c3)C2)CC1 (centres undefined),.,.,.,.,55
CNS(=O)(=O)c1ccc(C(C)(C)C)cc1,.,.,.,.,65
CCCOc1ccc(-c2c(C(=O)N/N=C/c3ccc(C)o3)nnn2-c2nonc2N)cc1,.,90,.,.,.
COc1ccccc1C1NC(=O)NC(C)=C1C(=O)OCc1ccccc1 (centres undefined),.,.,.,.,.
CSCCC(NC(=O)c1ccc(Cl)cc1)C(=O)OCC(C)=O (centres undefined),.,.,.,.,32
COCCn1c(-c2ccccc2)nc(=S)c2c1CC(C)(C)OC2,.,36.5,.,.,.
CCc1ccc(NC(=O)CCCc2nnc3n(C(C)CC)c(=O)c4sccc4n23)cc1 (centres undefined),/,.,.,/,/
O=C(Nc1nnc([C@H]2C[C@H](O)[C@@H](CO)O2)s1)c1cccc(OC(F)(F)F)c1,.,/,/,.,/
Cc1nc(-c2ccc(S(=O)(=O)Nc3cc(Cl)ccc3C)cc2)co1,/,.,.,/,/
CCN(CC)CCOc1cccc(C(C)C)c1,.,/,.,.,73
SMILES,D2 PAM-1,D2 PAM-2,D2 ag-1,D2 ag-2,D2 antag
CCOC(=O)c1cc2c(=O)n3ccccc3nc2n(CCOC)c1=NC(=O)C(C)(C)C,.,.,.,.,.
CCOC(=O)CSc1nc(C)nc2c1sc1nc(C)c(C(C)=O)c(-c3ccc(OC)cc3)c12,.,.,.,.,39.6
O=C(CSc1ccccn1)Nc1cccc2ccccc12,.,34,.,.,.
O=C(CSc1ncccn1)NCc1ccc(Cl)cc1,.,.,.,.,36
CN1CCN(CCCN2c3ccccc3Sc3ccc(S(=O)(=O)N(C)C)cc32)CC1,.,.,.,.,82
CC(=O)N1CCCc2cc(S(=O)(=O)N(C)CC(=O)Nc3cccc(C)c3C)ccc21,/,.,.,/,/
CC(C)CNC(=O)C1=CC(c2ccc3c(c2)OCO3)=NS(=O)(=O)N1C,/,.,.,/,/
CC1CC(C)CN(C(=O)C(NS(=O)(=O)c2ccc3c(c2)oc(=O)n3C)C(C)C)C1 (centres undefined),.,.,.,.,.
Cc1cccc(OCC(=O)Nc2ccc3nc(C)sc3c2)c1,.,33.6,.,.,.
CCNc1nc(NC(C)(C)C)nc(N(C#N)CC)n1,.,31,.,.,.
Cc1ccsc1/C=N/N=C/c1sccc1C,.,.,.,.,.
Cc1ccc(-n2c(=O)c3cccnc3n2CC(=O)Nc2ccc(Br)cc2)cc1C,/,.,.,/,/
